Data on 23 compounds can be found in PubChem BioAssay (NCATS).

Each structure is given as a SMILES string. Records with an inconclusive call do not appear. Active and inactive are the calls of the source. Calls follow the shape of the dose curve; as a rule, active = well fitted inhibition curve with a large enough effect; inconclusive = small, poorly fitted or top-dose-only effect; inactive = flat fitted curve, though single readings scatter.

Test in all cases: qHTS profiling for inhibitors of Plasmodium falciparum proliferation (AID 504749); also: nearly all actives have a fitted effect of over 60% in size
Details in all cases: P. falciparum in erythrocytes, SYBR Green DNA, 72 h; series mostly up to 28.7 µM
A general note: Quantitative high-throughput screening tests each substance at several concentrations.

For one test, the system named is ICS. An outline of the steps: (§1)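 SYBR Green fluorescence (ex 485 nm, em 535 nm) reports parasite DNA after 72 h compound exposure of infected red cells at 0.3% parasitemia, 2.5% hematocrit; signal normalized to 0.29 uM artemisinin and vehicle wells.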
In another test the test system is JCK. An outline of the steps:
as §1

For a further test, the system named is N140. Summed up: as §1
A further test has as its system P93_24. Summed up: as §1
A further test has as its system P94_40. Summed up: as §1
Another test deals with PAD. An outline of the steps:
as §1

A further test concerns PC15. Summed up:
as §1

In a further test the test system is PC26. Summed up: as §1
The subject of another test is PC49. Summed up: as §1
The next test relates to SC27B. Summed up: as §1
Potency is read from the fitted curve at half-maximal effect.

For `O=C1C(=O)c2ccccc2C(O)=C1C1CCC(c2ccc(Cl)cc2)CC1` (stereo unspecified), the Potency with ICS is 0.002 µM (active); with JCK, 0.0056 µM (active); in the test on N140 it was 0.005 µM (active); in the test on P93_24, 0.004 µM (active); in the test on P94_40 it was 0.0071 µM (active); with PAD, 0.0045 µM (active). Besides, the Potency is 0.0045 µM (active) in the test on PC15, 0.0057 µM (active) with PC26, 0.005 µM (active) in the test with PC49 and 0.0007 µM (active) in the test on SC27B.

In the case of `CC(C)CCCC(C)N` (stereo unspecified), the Potency result in the test with ICS, in the test with JCK, in the test on N140, in the test with P93_24, with P94_40 and in the test on PAD was “inactive” each time. Moreover, the Potency entry in the test with PC15, in the test with PC26, in the test on PC49 and in the test with SC27B was “inactive” in each case.

Consider `CC(=O)OC[C@H]1O[C@@H](n2ncc(=O)[nH]c2=O)[C@H](OC(C)=O)[C@@H]1OC(C)=O`, for which the Potency result in the test with ICS, with JCK, in the test with N140, with P93_24, with P94_40 and in the test with PAD was “inactive” throughout. Further, the Potency result in the test on PC15, in the test on PC26, in the test with PC49 and in the test with SC27B was “inactive” throughout.

In the case of `CCCCNc1ccc(C(=O)OCCOCCOCCOCCOCCOCCOCCOCCOCCOC)cc1`, the Potency entry with ICS, with JCK, with N140, in the test with P93_24, in the test on P94_40 and in the test with PAD was “inactive” each time. In addition, the Potency result in the test on PC15, in the test on PC26, with PC49 and with SC27B was “inactive” throughout.

As for `C[N+]1(CC2COC(c3ccccc3)(C3CCCCC3)O2)CCCCC1` (stereo unspecified), the Potency in the test on ICS was 4.47 µM (active); in the test on JCK, 12.6 µM (active); in the test on N140 it was 11.2 µM (active); in the test on P93_24, 6.31 µM (active); in the test with P94_40, 4.47 µM (active); in the test with PAD it was 5.01 µM (active). In addition, the Potency in the test on PC15 is 5.62 µM (active); in the test with PC26 it was 4.26 µM (active); in the test with PC49 it was 6.31 µM (active); in the test with SC27B, 7.08 µM (active).

`CCCCN=C(N)N=C(N)N`: the Potency entry with ICS, in the test with JCK, with N140, with P93_24, in the test on P94_40 and with PAD was “inactive” throughout. Moreover, the Potency result with PC15, in the test with PC26, in the test with PC49 and in the test with SC27B was “inactive” each time.

For the compound `Cc1ccc(S(=O)(=O)NC(=O)NC2CCCC2)cc1`, the Potency result in the test with ICS, in the test with JCK, in the test with N140, in the test on P93_24, in the test on P94_40 and with PAD was “inactive” throughout. Besides, the Potency result in the test with PC15, in the test with PC26, in the test with PC49 and in the test on SC27B was “inactive” in each case.

Regarding `NC(=S)N/N=C/c1cccnc1`, the Potency result with ICS, in the test with JCK, in the test with N140, in the test on P93_24, with P94_40 and in the test on PAD was “inactive” throughout. The Potency entry in the test on PC15, with PC26, with PC49 and in the test with SC27B was “inactive” each time.

As for `CCCCNC(=O)NS(=O)(=O)c1ccc(N)cc1`, the Potency result in the test on ICS, with JCK, with N140, in the test with P93_24, with P94_40 and with PAD was “inactive” in each case. The Potency entry in the test on PC15, in the test on PC26, in the test on PC49 and in the test on SC27B was “inactive” in each case.

As to `CC(=O)NO`, the Potency entry in the test with ICS, with JCK, in the test on N140, in the test with P93_24, in the test on P94_40 and with PAD was “inactive” each time. Further, the Potency result with PC15, in the test on PC26, in the test with PC49 and in the test on SC27B was “inactive” each time.

On to `Cc1cccc(C)c1NC(=O)CN1CCCCCC1`, for which the Potency result with ICS, in the test on JCK, with N140, with P93_24, in the test on P94_40 and in the test with PAD was “inactive” in each case. Further, the Potency result in the test with PC15, in the test with PC26, with PC49 and in the test on SC27B was “inactive” each time.

On to `Cn1c(=O)c2[nH]c(Br)nc2n(C)c1=O`, for which the Potency result with ICS, in the test with JCK, with N140, in the test on P93_24, in the test on PAD and with PC15 was “inactive” throughout. For the same compound, the Potency result with PC26, with PC49 and with SC27B was “inactive” in each case.

With `Cc1ncc(CO)c(C=O)c1O`, the Potency entry in the test with ICS, in the test on JCK, in the test on N140, in the test with P93_24, with P94_40 and in the test on PAD was “inactive” in each case. Besides, the Potency result in the test with PC15, in the test on PC49 and in the test with SC27B was “inactive” throughout.

For the compound `CCC1Nc2cc(Cl)c(S(N)(=O)=O)cc2S(=O)(=O)N1` (stereo unspecified), the Potency result with ICS, in the test on JCK, in the test with N140, in the test on P93_24, with P94_40 and in the test with PAD was “inactive” each time. Further, the Potency result in the test on PC15, with PC26, in the test on PC49 and in the test with SC27B was “inactive” each time.

As for `CCCCCCCCCCCCCC(=O)OC(C)C`, the Potency result in the test on ICS, in the test on JCK, with N140, in the test with P93_24, in the test on P94_40 and in the test on PAD was “inactive” each time. Further, the Potency result in the test on PC15, with PC26, in the test with PC49 and in the test on SC27B was “inactive” in each case.

Consider `c1ccc(-c2nc[nH]c2-c2ccccc2)cc1`, for which the Potency result in the test with ICS, in the test with JCK, in the test with N140, in the test with P93_24, in the test on P94_40 and in the test on PAD was “inactive” throughout. Besides, the Potency entry in the test with PC15, in the test with PC26, in the test with PC49 and in the test on SC27B was “inactive” throughout.

With `CC(=O)NCCCCCC(=O)O`, the Potency entry in the test with ICS, in the test on JCK, in the test with N140, in the test with P93_24, in the test with P94_40 and in the test on PAD was “inactive” in each case. In addition, the Potency entry in the test with PC15, with PC49 and with SC27B was “inactive” throughout.

In the case of `CCC(C(=O)OCCOCCN(CC)CC)c1ccccc1` (stereo unspecified), the Potency entry with ICS, in the test with JCK, with N140, with P93_24, in the test on PAD and with PC15 was “inactive” in each case. In addition, the Potency result in the test on PC26, in the test with PC49 and with SC27B was “inactive” throughout.

On to `CC(=O)Nc1ncc([N+](=O)[O-])s1`, for which the Potency result in the test with ICS, with JCK, in the test on N140, in the test with P93_24, with P94_40 and in the test with PAD was “inactive” each time. In addition, the Potency entry in the test with PC15, with PC26, in the test with PC49 and in the test with SC27B was “inactive” each time.

With `Nc1ccc(S(=O)(=O)NCc2ccccc2)cc1`, the Potency result in the test on ICS, with JCK, with N140, in the test with P93_24, in the test on P94_40 and with PAD was “inactive” in each case. Moreover, the Potency entry in the test on PC15, with PC26, in the test on PC49 and in the test with SC27B was “inactive” each time.

Consider `OCc1ccccn1`, for which the Potency result with ICS, with JCK, in the test on N140, in the test on P93_24, in the test on P94_40 and in the test on PAD was “inactive” in each case. Also, the Potency result in the test with PC15, with PC26, in the test on PC49 and with SC27B was “inactive” each time.

With `COc1ccccc1N1CCN(CCCCNC(=O)c2ccc(-c3ccc(C(C)=O)cc3)cc2)CC1`, in the test on ICS, the Potency was 14.1 µM (active). Moreover, the Potency entry with JCK, in the test on N140, in the test on P93_24, in the test on P94_40, with PAD and in the test with PC15 was “inactive” throughout. Moreover, the Potency result in the test with PC26, in the test on PC49 and in the test on SC27B was “inactive” in each case.

With `CCCCCCCCOc1ccc(C(=O)c2ccccc2)c(O)c1`, the Potency result with ICS, in the test on JCK, in the test on N140, with P93_24, in the test on P94_40 and with PAD was “inactive” each time. Moreover, the Potency entry with PC15, with PC26, in the test on PC49 and with SC27B was “inactive” in each case.
